# Experimental data: PubChem BioAssay (NCI)
# The panel holds about 79,000 compounds, 15% with a hit somewhere; the sample as a whole holds those more often. Values without a mark were called inactive. The source made the active and inactive calls. No stated cut-off is given here; in the data, active means growth inhibition above about 70%; inactive means the rest.
# Key:
# [1] = NCI Yeast Anticancer Drug Screen. Data for the mec2-1 strain (AID 157); settings: S. cerevisiae mec2-1 strain, stronger effect = higher value
# Outline: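 Yeast mec2-1 mutant treated with compound. Readout: growth inhibition vs vehicle controls.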
# [2] = NCI Yeast Anticancer Drug Screen. Data for the rad14 strain (AID 159);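 further: 0% = growth of vehicle-treated control cultures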; settings: S. cerevisiae rad14 strain growth inhibition, stronger effect = higher value
# Outline: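 Readout: yeast growth inhibition, referenced to vehicle-only cultures. Strain bears a defined alteration in DNA damage repair.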
# [3] = NCI Yeast Anticancer Drug Screen. Data for the sgs1 mgt1 strain (AID 161);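 further: 0% = growth of cultures given vehicle only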; settings: S. cerevisiae sgs1 mgt1 strain, stronger effect = higher value
# Outline: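 Test agents were incubated with a DNA-repair-mutant yeast strain. Growth was then read and compared against vehicle-treated controls.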
# [4] = NCI Yeast Anticancer Drug Screen. Data for the CLN2oe strain (AID 163);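 further: 0% = growth of vehicle-only control cultures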; settings: S. cerevisiae CLN2oe strain, stronger effect = higher value
# Outline: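 Read-out: yeast growth inhibition, expressed relative to vehicle-only controls. The strain bears an engineered cell-cycle alteration.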
# [5] = NCI Yeast Anticancer Drug Screen. Data for the cln2 rad14 strain (AID 165);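 further: 0% = growth equal to vehicle treated cultures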; settings: S. cerevisiae cln2 rad14 strain, stronger effect = higher value
# Outline: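 cln2 rad14 yeast strain; compound exposure; growth inhibition read vs vehicle controls.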
# [6] = NCI Yeast Anticancer Drug Screen. Data for the bub3 strain (AID 167); settings: S. cerevisiae bub3 mutant strain, stronger effect = higher value
# Outline: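 Part of a panel of yeast mutants defective in DNA damage repair or cell cycle regulation. Each strain is grown with compound, and inhibition is calculated relative to solvent-treated cultures.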
# [7] = NCI Yeast Anticancer Drug Screen. Data for the wt2 strain (AID 169);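 further: 0% = growth of vehicle-treated yeast cultures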; settings: S. cerevisiae wt2 strain growth inhibition, stronger effect = higher value
# Outline: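 Read-out: growth inhibition versus vehicle-treated control cultures after compound exposure of the yeast strain.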
# [8] = NCI Yeast Anticancer Drug Screen. Data for the mlh1 strain (AID 171);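 further: 0% = growth of vehicle-treated control cultures of the same strain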; settings: S. cerevisiae mlh1 strain growth inhibition, stronger effect = higher value
# Outline: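 Read-out: growth inhibition versus vehicle controls. Strain: engineered yeast with a defined DNA repair or cell cycle defect, compound-treated.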
# [9] = NCI Yeast Anticancer Drug Screen. Data for the sgs1 strain (AID 173);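 further: 0% = growth of vehicle-only control cultures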; settings: S. cerevisiae sgs1 mutant, stronger effect = higher value
# Outline: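 Read-out: yeast growth inhibition relative to vehicle controls, following compound exposure of a strain with a defined DNA repair/cell cycle alteration.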
# [10] = NCI Yeast Anticancer Drug Screen. Data for the mlh1 rad18 strain (AID 175); settings: S. cerevisiae mlh1 rad18 strain growth inhibition, stronger effect = higher value
# Outline: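 Yeast w/ defined DNA-repair lesions; compound exposure; growth vs vehicle controls → % inhibition.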
# [11] = NCI Yeast Anticancer Drug Screen. Data for the rad18 strain (AID 177); settings: S. cerevisiae rad18 mutant growth inhibition, stronger effect = higher value
# Outline: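 Readout: growth inhibition vs vehicle controls. Cells: genetically altered yeast strain, DNA repair defect.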
# [12] = NCI Yeast Anticancer Drug Screen. Data for the rad52 strain (AID 147);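 further: 0% = growth of vehicle-treated control cultures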; settings: S. cerevisiae rad52 mutant growth inhibition, stronger effect = higher value
# Outline: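 Read-out: growth inhibition versus vehicle-treated controls. Cells were a DNA repair-deficient yeast strain treated with compounds.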
# [13] = NCI Yeast Anticancer Drug Screen. Data for the wt1 strain (AID 149);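 further: 0% = growth of vehicle-treated wt1 cultures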; settings: S. cerevisiae wt1 strain (SPY 50644) growth inhibition, stronger effect = higher value
# Outline: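 The wt1 strain was treated with compounds, and growth was compared with vehicle-treated cultures to give inhibition.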
# [14] = NCI Yeast Anticancer Drug Screen. Data for the rad50EPP+ strain (AID 151);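 further: 0% = growth of vehicle-treated control cultures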; settings: S. cerevisiae rad50 mutant strain, stronger effect = higher value
# Outline: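 Growth inhibition read against vehicle controls in rad50EPP+ yeast, a strain altered in DNA damage repair, after compound exposure.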
# [15] = NCI Yeast Anticancer Drug Screen. Data for the mgt1 strain (AID 153); settings: S. cerevisiae mgt1 mutant growth inhibition, stronger effect = higher value
# Outline: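 mgt1 yeast grown with test compound; read-out is growth inhibition versus vehicle-treated cultures.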
# [16] = NCI Yeast Anticancer Drug Screen. Data for the rad50 strain (AID 155);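 further: 0% = growth of vehicle-only cultures of the same strain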; settings: S. cerevisiae rad50 strain growth inhibition, stronger effect = higher value
# Outline: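 Cells are treated with compound, grown, and their growth is then scored against vehicle-only cultures of the same repair-deficient yeast strain.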
# [17] = at 5.0 µM (retest, dose inferred, filed as 0.5)
# [18] = at 50.0 µM (retest, dose inferred, filed as 5.0)
smiles,measurement,setting,value
CC(C)(C)c1nc2c(o1)C(=O)c1ccccc1C2=O,growth inhibition,[1]; [17],14%
same,growth inhibition,[1]; at 11.0 µM,27%
same,growth inhibition,[1]; at 33.0 µM,57%
same,growth inhibition,[1]; [18],77% (active)
same,growth inhibition,[1]; at 50.0 µM,94% (active)
same,growth inhibition,[1]; at 100.0 µM,94% (active)
same,growth inhibition,[2]; at 1.2 µM,-15%
same,growth inhibition,[2]; at 3.7 µM,-5%
same,growth inhibition,[2]; at 11.0 µM,13%
same,growth inhibition,[2]; at 33.0 µM,79% (active)
same,growth inhibition,[2]; at 100.0 µM,98% (active)
same,growth inhibition,[3]; [17],32%
same,growth inhibition,[3]; [18],70% (active)
same,growth inhibition,[3]; at 50.0 µM,93.3% (active)
same,growth inhibition,[4]; at 1.2 µM,-3%
same,growth inhibition,[4]; at 3.7 µM,-8%
same,growth inhibition,[4]; at 11.0 µM,6%
same,growth inhibition,[4]; at 33.0 µM,65%
same,growth inhibition,[4]; at 100.0 µM,96% (active)
same,growth inhibition,[5]; [17],3%
same,growth inhibition,[5]; [18],42%
same,growth inhibition,[5]; at 50.0 µM,92.1% (active)
same,growth inhibition,[6]; at 1.2 µM,-3%
same,growth inhibition,[6]; at 3.7 µM,12%
same,growth inhibition,[6]; [17],52%
same,growth inhibition,[6]; at 11.0 µM,36%
same,growth inhibition,[6]; at 33.0 µM,87% (active)
same,growth inhibition,[6]; [18],90% (active)
same,growth inhibition,[6]; at 50.0 µM,93% (active)
same,growth inhibition,[6]; at 100.0 µM,97% (active)
same,growth inhibition,[7]; at 1.2 µM,-41%
same,growth inhibition,[7]; at 3.7 µM,-26%
same,growth inhibition,[7]; at 11.0 µM,32%
same,growth inhibition,[7]; at 33.0 µM,72% (active)
same,growth inhibition,[7]; at 100.0 µM,94% (active)
same,growth inhibition,[8]; at 1.2 µM,-6%
same,growth inhibition,[8]; at 3.7 µM,-3%
same,growth inhibition,[8]; at 11.0 µM,25%
same,growth inhibition,[8]; at 33.0 µM,81% (active)
same,growth inhibition,[8]; at 100.0 µM,96% (active)
same,growth inhibition,[9]; at 1.2 µM,7%
same,growth inhibition,[9]; at 3.7 µM,-10%
same,growth inhibition,[9]; at 11.0 µM,36%
same,growth inhibition,[9]; at 33.0 µM,88% (active)
same,growth inhibition,[9]; at 100.0 µM,95% (active)
same,growth inhibition,[10]; [17],21%
same,growth inhibition,[10]; [18],86% (active)
same,growth inhibition,[10]; at 50.0 µM,91.5% (active)
same,growth inhibition,[11]; at 1.2 µM,-25%
same,growth inhibition,[11]; at 3.7 µM,-14%
same,growth inhibition,[11]; at 11.0 µM,4%
same,growth inhibition,[11]; at 33.0 µM,77% (active)
same,growth inhibition,[11]; at 100.0 µM,95% (active)
CC1(C)[C@@H]2CC[C@]1(C)[C@H](OC(=O)CSC#N)C2,growth inhibition,[12]; at 1.2 µM,0%
same,growth inhibition,[12]; at 3.7 µM,3%
same,growth inhibition,[12]; at 11.0 µM,20%
same,growth inhibition,[12]; at 33.0 µM,83% (active)
same,growth inhibition,[12]; at 100.0 µM,95% (active)
same,growth inhibition,[13]; at 1.2 µM,1%
same,growth inhibition,[13]; at 3.7 µM,4%
same,growth inhibition,[13]; at 11.0 µM,14%
same,growth inhibition,[13]; at 33.0 µM,61%
same,growth inhibition,[13]; at 100.0 µM,96% (active)
same,growth inhibition,[14]; at 1.2 µM,-1%
same,growth inhibition,[14]; at 3.7 µM,4%
same,growth inhibition,[14]; at 11.0 µM,9%
same,growth inhibition,[14]; at 33.0 µM,24%
same,growth inhibition,[14]; at 100.0 µM,50%
same,growth inhibition,[15]; at 1.2 µM,1%
same,growth inhibition,[15]; at 3.7 µM,2%
same,growth inhibition,[15]; at 11.0 µM,23%
same,growth inhibition,[15]; at 33.0 µM,90% (active)
same,growth inhibition,[15]; at 100.0 µM,98% (active)
same,growth inhibition,[16]; at 1.2 µM,1%
same,growth inhibition,[16]; at 3.7 µM,1%
same,growth inhibition,[16]; [17],-5%
same,growth inhibition,[16]; at 11.0 µM,20%
same,growth inhibition,[16]; at 33.0 µM,68%
same,growth inhibition,[16]; [18],98% (active)
same,growth inhibition,[16]; at 50.0 µM,99% (active)
same,growth inhibition,[16]; at 100.0 µM,96% (active)
same,growth inhibition,[1]; at 1.2 µM,4%
same,growth inhibition,[1]; at 3.7 µM,8%
same,growth inhibition,[1]; [17],8%
same,growth inhibition,[1]; at 11.0 µM,27%
same,growth inhibition,[1]; at 33.0 µM,86% (active)
same,growth inhibition,[1]; [18],98% (active)
same,growth inhibition,[1]; at 50.0 µM,98% (active)
same,growth inhibition,[1]; at 100.0 µM,97% (active)
same,growth inhibition,[2]; at 1.2 µM,-2%
same,growth inhibition,[2]; at 3.7 µM,-1%
same,growth inhibition,[2]; at 11.0 µM,12%
same,growth inhibition,[2]; at 33.0 µM,43%
same,growth inhibition,[2]; at 100.0 µM,97% (active)
same,growth inhibition,[3]; [17],28%
same,growth inhibition,[3]; [18],97% (active)
same,growth inhibition,[3]; at 50.0 µM,98.6% (active)
same,growth inhibition,[4]; at 1.2 µM,-3%
same,growth inhibition,[4]; at 3.7 µM,-1%
same,growth inhibition,[4]; at 11.0 µM,1%
same,growth inhibition,[4]; at 33.0 µM,47%
same,growth inhibition,[4]; at 100.0 µM,95% (active)
same,growth inhibition,[5]; [17],34%
same,growth inhibition,[5]; [18],91% (active)
same,growth inhibition,[5]; at 50.0 µM,94.8% (active)
same,growth inhibition,[6]; at 1.2 µM,2%
same,growth inhibition,[6]; at 3.7 µM,13%
same,growth inhibition,[6]; [17],14%
same,growth inhibition,[6]; at 11.0 µM,-19%
same,growth inhibition,[6]; at 33.0 µM,81% (active)
same,growth inhibition,[6]; [18],99% (active)
same,growth inhibition,[6]; at 50.0 µM,99% (active)
same,growth inhibition,[6]; at 100.0 µM,96% (active)
same,growth inhibition,[7]; at 1.2 µM,1%
same,growth inhibition,[7]; at 3.7 µM,5%
same,growth inhibition,[7]; at 11.0 µM,25%
same,growth inhibition,[7]; at 33.0 µM,89% (active)
same,growth inhibition,[7]; at 100.0 µM,97% (active)
same,growth inhibition,[8]; at 1.2 µM,7%
same,growth inhibition,[8]; at 3.7 µM,9%
same,growth inhibition,[8]; at 11.0 µM,29%
same,growth inhibition,[8]; at 33.0 µM,73% (active)
same,growth inhibition,[8]; at 100.0 µM,98% (active)
same,growth inhibition,[9]; at 1.2 µM,9%
same,growth inhibition,[9]; at 3.7 µM,23%
same,growth inhibition,[9]; at 11.0 µM,66%
same,growth inhibition,[9]; at 33.0 µM,94% (active)
same,growth inhibition,[9]; at 100.0 µM,97% (active)
same,growth inhibition,[10]; [17],9%
same,growth inhibition,[10]; [18],98% (active)
same,growth inhibition,[10]; at 50.0 µM,98.8% (active)
same,growth inhibition,[11]; at 1.2 µM,9%
same,growth inhibition,[11]; at 3.7 µM,14%
same,growth inhibition,[11]; at 11.0 µM,28%
same,growth inhibition,[11]; at 33.0 µM,92% (active)
same,growth inhibition,[11]; at 100.0 µM,96% (active)
